Laboratory results taken from PubChem BioAssay (Tox21).
Several values for one entry are separate records, joined by “and”; a condition that tells them apart may be missing. Equal values may be shown once. Records with an inconclusive call do not appear. Entries that show only a call come without a potency. Activity calls are given as the source filed them. Unless noted, calls come from the whole dose curve; as a rule, active = well fitted curve in the direction sought with a large enough effect in the repeat runs; inconclusive = weak or mixed curves; inactive = no such curve, though single readings can be large; an effect the other way counts as inactive or inconclusive.

Experiments:
[1] = qHTS assay to identify aromatase inhibitors - cell viability counter screen (AID 743084);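 note: cells stimulated with testosterone during compound exposure; nearly all actives have a fitted effect of over 55% in size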; note: potency is the fitted concentration of half-maximal effect
[2] = biological target: Aryl hydrocarbon receptor (Homo sapiens) (UniProt P35869); assay: qHTS assay to identify small molecule that activate the aryl hydrocarbon receptor (AhR) signaling pathway (AID 743085); note: nearly all actives have a fitted effect of over 15% in size; note: potency is the fitted concentration of half-maximal effect;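 for activation: HG2L7.5c1 human HepG2 liver cells with stably integrated DRE-driven firefly reporter; series mostly up to about 70 µM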
Sequence of Aryl hydrocarbon receptor (Homo sapiens) (P35869 whole entry, looked up): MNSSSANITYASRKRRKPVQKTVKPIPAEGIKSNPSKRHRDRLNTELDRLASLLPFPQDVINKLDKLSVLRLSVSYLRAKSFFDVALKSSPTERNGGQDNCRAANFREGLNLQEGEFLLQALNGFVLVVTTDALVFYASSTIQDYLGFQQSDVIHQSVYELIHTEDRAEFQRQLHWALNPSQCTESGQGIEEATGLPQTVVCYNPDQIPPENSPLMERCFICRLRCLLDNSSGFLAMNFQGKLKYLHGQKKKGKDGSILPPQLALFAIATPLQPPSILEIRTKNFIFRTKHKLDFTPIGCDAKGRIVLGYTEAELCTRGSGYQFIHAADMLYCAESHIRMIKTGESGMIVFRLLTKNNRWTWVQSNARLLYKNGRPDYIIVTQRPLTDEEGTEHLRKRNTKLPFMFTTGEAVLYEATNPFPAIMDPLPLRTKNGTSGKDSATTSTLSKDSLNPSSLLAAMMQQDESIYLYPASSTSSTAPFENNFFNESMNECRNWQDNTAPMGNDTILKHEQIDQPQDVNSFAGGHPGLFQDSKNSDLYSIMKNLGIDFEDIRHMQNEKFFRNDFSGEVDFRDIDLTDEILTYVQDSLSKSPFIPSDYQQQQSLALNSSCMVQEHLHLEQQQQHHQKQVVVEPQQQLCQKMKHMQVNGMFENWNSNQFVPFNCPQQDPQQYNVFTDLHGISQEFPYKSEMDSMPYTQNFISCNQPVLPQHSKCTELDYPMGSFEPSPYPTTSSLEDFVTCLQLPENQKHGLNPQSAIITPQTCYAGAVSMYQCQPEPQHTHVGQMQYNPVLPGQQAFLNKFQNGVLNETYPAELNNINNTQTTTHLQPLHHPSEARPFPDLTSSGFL
Procedure, shortened: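 24 h compound exposure, 37C, HepG2-derived HG2L7.5c1 cells with DRE-responsive luciferase. Readouts: fluorescence viability, then luminescence at room temperature after 30 min.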

[3] = qHTS assay to identify small molecule that activate the aryl hydrocarbon receptor (AhR) signaling pathway - cell viability counter screen (AID 743086); note: nearly all actives have a fitted effect of over 45% in size; note: potency is the fitted concentration of half-maximal effect
Procedure, shortened: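 HepG2-AhR-luc (HG2L7.5c1) cells, 4000/well, were preincubated 5 h at 37C, exposed to compound in qHTS format for 24 hr at 37C, then given CellTiter-Fluor for 30 min; viability was read as fluorescence in the reporter wells.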

[4] = biological target: Peroxisome proliferator-activated receptor gamma (Homo sapiens) (UniProt P37231); assay: qHTS assay to identify small molecule agonists of the peroxisome proliferator-activated receptor gamma (PPARg) signaling pathway (AID 743094; active = well fitted activation curve with a large enough effect in the signal ratio in the repeat runs, not every such curve was filed as active; the % refers to the signal ratio)
Sequence of Peroxisome proliferator-activated receptor gamma (Homo sapiens) (P37231 whole entry, looked up): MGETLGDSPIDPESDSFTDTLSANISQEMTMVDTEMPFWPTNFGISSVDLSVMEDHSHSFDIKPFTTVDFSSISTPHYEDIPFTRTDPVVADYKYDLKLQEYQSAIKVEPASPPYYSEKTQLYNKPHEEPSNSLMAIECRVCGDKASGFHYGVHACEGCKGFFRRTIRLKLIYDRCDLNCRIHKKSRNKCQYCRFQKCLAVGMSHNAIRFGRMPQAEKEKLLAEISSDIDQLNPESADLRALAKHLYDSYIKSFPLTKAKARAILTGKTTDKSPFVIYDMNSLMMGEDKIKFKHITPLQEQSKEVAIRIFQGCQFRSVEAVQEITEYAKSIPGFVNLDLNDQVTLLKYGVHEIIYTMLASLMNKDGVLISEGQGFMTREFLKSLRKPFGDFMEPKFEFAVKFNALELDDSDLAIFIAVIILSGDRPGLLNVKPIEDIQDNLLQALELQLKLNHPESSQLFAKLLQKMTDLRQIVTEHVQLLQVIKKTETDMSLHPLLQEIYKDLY
Procedure, shortened: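 Fluorescence-based beta-lactamase readout in HEK293H PPARg UAS-bla cells after 17 h compound exposure (37C) and 1 h B/G FRET substrate incubation at room temperature.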

[5] = qHTS assay to identify small molecule antagonists of the peroxisome proliferator-activated receptor gamma (PPARg) signaling pathway - cell viability counter screen (AID 743194); note: nearly all actives have a fitted effect of over 55% in size; note: potency is the fitted concentration of half-maximal effect
Procedure, shortened: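 PPARg-UAS-bla HEK293H cells were plated, rested 5 h at 37 C, then treated with compounds plus rosiglitazone (50 nM final) for 17 h at 37 C; viability was then read by CellTiter-Glo luminescence after 30 min at room temperature.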

[6] = qHTS assay for small molecule agonists of the antioxidant response element (ARE) signaling pathway - cell viability counter screen (AID 743203; calls by dose curve; note: nearly all actives have a fitted effect of over 55% in size; note: potency is the fitted concentration of half-maximal effect)
Procedure, shortened: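 Parallel cytotoxicity read-out for the ARE-bla screen: HepG2 reporter cells, 16 hrs with compounds, then CellTiter-Glo luminescence.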

[7] = qHTS assay for small molecule activators of the heat shock response signaling pathway - cell viability counter screen (AID 743209); note: nearly all actives have a fitted effect of over 50% in size; note: potency is the fitted concentration of half-maximal effect
Procedure, shortened: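 To flag cytotoxic compounds, HSE-bla HeLa cells plated at 1500 cells/well were dosed for 5 h at 37 C, followed by the reporter FRET read and then CellTiter-Glo, with luminescence recorded 30 min after reagent addition.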

[8] = qHTS assay for small molecule activators of the heat shock response signaling pathway (AID 743210; active = well fitted activation curve with a large enough effect in the signal ratio in the repeat runs, with a control signal flat, not every such curve was filed as active; the % refers to the signal ratio;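 note: HeLa cells with beta-lactamase reporter driven by heat shock elements; series mostly up to about 63 µM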)
Procedure, shortened: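 Activation of heat shock element-controlled beta-lactamase expression is measured in HeLa cells by LiveBLAzer FRET fluorescence, with compound exposure lasting 5 h at 37 C and substrate loading 2.5 h at room temperature.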

[9] = qHTS assay for small molecule agonists of the antioxidant response element (ARE) signaling pathway (AID 743202; active = well fitted activation curve with a large enough effect in the signal ratio in the repeat runs, not every such curve was filed as active; the % refers to the signal ratio; note: potency is the fitted concentration of half-maximal effect)
Procedure, shortened: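 Steps: seed ARE-bla HepG2 cells (2,000/well); incubate 5 h at 37 C; add compounds by pin tool; incubate 16 h at 37 C; add FRET substrate; read fluorescence after 2 h at RT.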

SMILES: CN1C(=O)c2ccc([N+](=O)[O-])cc2C1=O
- Potency [1]: inactive
- Potency [2]: inactive
- Potency [3]: inactive
- Potency [4]: inactive
- Potency [5]: inactive
- Potency [6]: inactive
- Potency [7]: inactive
- Potency [8]: inactive

SMILES: Cc1cc(OCCOCC[N+](C)(C)Cc2ccccc2)ccc1C(C)(C)CC(C)(C)C
- Potency [1]: 26.6 µM (active) and 60.8 µM (active)
- Potency [2]: inactive
- Potency [3]: 29.8 µM (active) and 60.8 µM (active)
- Potency [4]: inactive
- Potency [5]: 15.4 µM (active) and 29.8 µM (active)
- Potency [6]: 19.2 µM (active) and 29.8 µM (active)
- Potency [7]: 38.7 µM (active)

SMILES: CC[C@@H](N)CO
- Potency [1]: inactive
- Potency [2]: inactive
- Potency [3]: inactive
- Potency [4]: inactive
- Potency [5]: inactive
- Potency [9]: inactive
- Potency [8]: inactive

SMILES: CCc1ccc(C(c2ccc(CC)cc2)C(Cl)Cl)cc1
- Potency [1]: inactive
- Potency [2]: inactive
- Potency [3]: inactive
- Potency [4]: inactive
- Potency [5]: inactive
- Potency [9]: inactive
- Potency [6]: inactive
- Potency [7]: inactive
- Potency [8]: inactive

SMILES: O=C1NCC2(CCN(CCc3ccccc3)CC2)O1
- Potency [1]: inactive
- Potency [2]: inactive
- Potency [3]: inactive
- Potency [4]: inactive
- Potency [5]: inactive
- Potency [9]: inactive
- Potency [7]: inactive
- Potency [8]: inactive

SMILES: Cc1cccc([N+](=O)[O-])c1C(=O)O
- Potency [1]: inactive
- Potency [2]: inactive
- Potency [3]: inactive
- Potency [4]: inactive
- Potency [5]: inactive
- Potency [9]: inactive
- Potency [6]: inactive
- Potency [7]: inactive
- Potency [8]: inactive

SMILES: COC(=O)/C=C/c1ccccc1
- Potency [1]: inactive
- Potency [2]: inactive
- Potency [3]: inactive
- Potency [4]: inactive
- Potency [5]: inactive
- Potency [9]: inactive
- Potency [6]: inactive
- Potency [7]: inactive
- Potency [8]: inactive

SMILES: O=C(O)c1cccc(C(=O)O)c1
- Potency [1]: inactive
- Potency [2]: inactive
- Potency [3]: inactive
- Potency [4]: inactive
- Potency [5]: inactive
- Potency [6]: inactive
- Potency [7]: inactive
- Potency [8]: inactive

SMILES: CC(C)(C)NCC(O)c1cc(O)cc(O)c1 (centres undefined)
- Potency [1]: inactive
- Potency [2]: inactive
- Potency [3]: inactive
- Potency [4]: inactive
- Potency [5]: inactive
- Potency [9]: inactive
- Potency [6]: inactive
- Potency [7]: inactive
- Potency [8]: inactive

SMILES: O=C(O[C@@H]1Cc2c(O)cc(O)cc2O[C@@H]1c1cc(O)c(O)c(O)c1)c1cc(O)c(O)c(O)c1
- Potency [1]: 30.7 µM (active) and 46.8 µM (active)
- Potency [2]: inactive
- Potency [3]: 34.4 µM (active) and 41.7 µM (active)
- Potency [4]: inactive
- Potency [5]: inactive
- Potency [6]: inactive
- Potency [7]: inactive
- Potency [8]: inactive

SMILES: CCCCC/C=C/CC1CC(=O)OC1=O (centres undefined)
- Potency [1]: inactive
- Potency [2]: inactive
- Potency [3]: inactive
- Potency [4]: inactive
- Potency [5]: inactive
- Potency [9]: inactive
- Potency [7]: inactive
- Potency [8]: inactive

SMILES: c1ccc2cc3c(ccc4ccccc43)cc2c1
- Potency [1]: inactive
- Potency [2]: 4.34 µM (active) and 6.86 µM (active)
- Potency [3]: inactive
- Potency [4]: inactive
- Potency [5]: inactive
- Potency [9]: 6.11 µM (active)
- Potency [6]: inactive
- Potency [7]: inactive
- Potency [8]: inactive
